Most compounds without a hit are left out; they make up all but 2.4% or so of the library.
miR-122 sensor: inhibitors of miR-122 in Huh7 cells; Huh7 miR-122 Renilla luciferase sensor, 48 h; neutral wells = 0, positive control = 100; activation (reporter increase), % at 12.5 µM; actives 0.3% (n = 340,000); AID 602342;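 active = mean replicate activation score at least 90 and every replicate individually at or above 90; inconclusive = only one of the two criteria met; inactive = neither criterion met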;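 note: higher luciferase means less miR-122 activity so hits act as miR-122 inhibitors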
INS-1E GSIS act: primary screen for activators of insulin secretion dependent on glucose, INS-1E cells, GLuc reporter luminescence | INS-1E GLuc reporter insulin secretion, 2-3 h | activation, % at 16.6 µM | actives 0.61% (n = 370,000);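 active = lowest replicate activation of at least 40%, so every replicate reaches that level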;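 note: 0% = median of neutral control wells and 100% = median of IBMX positive control wells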
NSD2 inh: inhibitors of human histone methyltransferase NSD2; NSD2 peptide methylation, AlphaScreen, 120 min; O96028; inhibition, % at 12.5 µM; actives 0.54% (n = 310,000)
Target sequence (O96028 whole entry, looked up): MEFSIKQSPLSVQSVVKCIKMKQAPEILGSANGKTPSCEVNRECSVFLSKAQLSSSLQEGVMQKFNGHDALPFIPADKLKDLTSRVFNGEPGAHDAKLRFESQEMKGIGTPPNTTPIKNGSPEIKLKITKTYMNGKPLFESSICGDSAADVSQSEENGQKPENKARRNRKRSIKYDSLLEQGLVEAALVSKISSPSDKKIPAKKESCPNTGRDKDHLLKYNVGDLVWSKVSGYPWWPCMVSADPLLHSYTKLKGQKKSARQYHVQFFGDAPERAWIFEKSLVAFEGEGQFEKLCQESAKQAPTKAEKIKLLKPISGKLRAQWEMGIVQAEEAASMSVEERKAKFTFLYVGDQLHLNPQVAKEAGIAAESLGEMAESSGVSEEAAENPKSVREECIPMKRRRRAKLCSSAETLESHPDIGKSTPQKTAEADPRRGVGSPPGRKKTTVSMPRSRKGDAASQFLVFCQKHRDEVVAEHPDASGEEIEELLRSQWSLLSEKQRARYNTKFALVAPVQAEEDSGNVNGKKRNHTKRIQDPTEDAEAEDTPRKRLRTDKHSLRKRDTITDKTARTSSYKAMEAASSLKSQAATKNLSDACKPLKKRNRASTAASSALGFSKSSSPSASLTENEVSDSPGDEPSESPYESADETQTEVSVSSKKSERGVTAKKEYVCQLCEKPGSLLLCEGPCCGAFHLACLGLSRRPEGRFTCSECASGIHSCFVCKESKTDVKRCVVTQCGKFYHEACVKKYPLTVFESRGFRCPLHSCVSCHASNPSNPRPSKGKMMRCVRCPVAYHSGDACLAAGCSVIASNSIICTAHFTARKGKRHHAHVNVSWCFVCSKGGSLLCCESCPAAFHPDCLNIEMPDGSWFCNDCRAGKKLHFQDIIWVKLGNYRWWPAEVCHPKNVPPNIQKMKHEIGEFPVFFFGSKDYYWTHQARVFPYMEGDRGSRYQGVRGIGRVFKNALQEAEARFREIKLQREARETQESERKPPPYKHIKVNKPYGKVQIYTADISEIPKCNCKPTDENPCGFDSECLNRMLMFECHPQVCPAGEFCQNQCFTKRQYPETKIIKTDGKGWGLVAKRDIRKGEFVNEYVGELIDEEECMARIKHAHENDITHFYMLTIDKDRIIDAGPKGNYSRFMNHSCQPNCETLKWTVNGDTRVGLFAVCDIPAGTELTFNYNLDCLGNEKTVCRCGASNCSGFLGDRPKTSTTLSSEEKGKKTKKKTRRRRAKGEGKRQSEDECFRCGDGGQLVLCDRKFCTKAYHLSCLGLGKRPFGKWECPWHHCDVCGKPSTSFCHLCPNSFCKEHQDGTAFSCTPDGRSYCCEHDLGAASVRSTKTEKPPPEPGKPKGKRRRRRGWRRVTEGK
MITF act: MITF TRPM1 promoter activation in melanoma cells | SK-MEL-5 TRPM1-promoter luciferase, 24 h; % of positive control, neutral wells = 0 | activation, % at 12.5 µM | actives 0.75% (n = 300,000) | AID 588334;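 active = mean activation of at least 80% with every replicate also reaching 80%; inconclusive = mean reaches 80% but some replicate falls short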;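 note: 0% = neutral control wells and 100% = parthenolide positive control wells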
DYRK1A inh: blocks rat Dyrk1A kinase activity; Q63470; actives 0.43% (n = 310,000); inhibition, % at 12.5 µM; AID 504441; ADP-Glo luminescence, NFATc1 peptide;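 note: plate controls were vehicle with enzyme for no effect and no enzyme for full effect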
Wnt bcat act: Wnt/beta-catenin pathway activation. Wnt/beta-catenin reporter cell assay, activator, plate reader. activation, % at 9.35 µM. actives 1.2% (n = 300,000). AID 743398; in the data active = activation above about 30%, passing the limit was not always enough; inconclusive = no clear call, values can overlap the other calls;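 note: 0% = neutral control wells and 100% = positive control wells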
Alpha artifact: interferes with AlphaScreen signal, flagging NSD2 false positives; shares compounds with NSD2 inh; AlphaScreen artifact counterscreen, preloaded methylated H4 peptide; AC35, µM (series often up to 10 µM), for the others: at the highest dose activity change, negative = signal loss; actives 9.4% (n = 1,500); call rule not given here
* hit, by the source's call; ? = inconclusive; nt = no result shown; [ ] = another dose, or the depositor's remark. Cut-off read from the data, not from the text of the source, unless noted: active = inhibition above about 50%; inactive = the rest.

SMILES	miR-122 sensor	INS-1E GSIS act	NSD2 inh	MITF act	DYRK1A inh	Wnt bcat act	Alpha artifact
C[C@@H]1CN([C@@H](C)CO)S(=O)(=O)c2ccc(C3=CCCCC3)cc2O[C@H]1CN(C)C(=O)CN(C)C	-5[16.7 µM]	5	nt	nt	nt	nt	nt
COc1cc(-c2nnn(Cc3ccccc3C)n2)cc(OC)c1OC	nt	-3	54*	-8	0	0	-1%
COc1cc(NC(=O)c2ccccc2)c(OC)cc1NC(=O)CSc1[nH]c(=O)cc(C)c1C#N	1	23	130*	-19	-4	-4	-6%
O=C(NCC[C@@H]1CC[C@H](NC(=O)c2ccncc2)[C@@H](CO)O1)Nc1ccc(Cl)cc1	nt	0	nt	nt	nt	nt	nt
CC(/C=C1\SC(=S)N(NC(=O)c2ccc(C)cc2)C1=O)=C\c1ccccc1	-2	nt	1	nt	-13	nt	nt
Cc1ccc(C)c(N2C(=N)S/C(=C\c3ccc(-c4ccccc4C(=O)O)o3)C2=O)c1	-9	-14	54*	-2	-3	-1	-3%
Cc1csc(SCC(=O)Nc2ccc3c(c2)OCCO3)n1	nt	0	62*	44	nt	22	0%
O=C(NC1(O)C(=O)c2ccccc2C1=O)c1ccc(C(F)(F)F)cc1	8	nt	108*	nt	nt	1	0%
COc1ccc(C(=O)Nc2ccc3[nH]ccc3c2)cc1OC	3	12	51*	nt	6	7	5%
O=C1c2ccccc2C(=O)N1CCC(c1ccc(F)cc1)c1ccco1 (centres undefined)	-5	43*	119*	0	0	nt	-2%
Cc1ccc2nc(-c3ccc(NS(=O)(=O)c4ccccc4)cc3)sc2c1	nt	-1	-2	14	-6	0	nt
C=CCn1c(SCc2ccc(C#N)cc2)nnc1-c1ccc(C)cc1	27	-12	61*	-1	-1	nt	-2%
COc1ccc(OCCNS(=O)(=O)c2ccc3oc4ccccc4c3c2)cc1	2	nt	1	-9	-2	4	nt
Oc1ccc(-c2cn3c(n2)SCC3)cc1O	-15	nt	105*	nt	25	nt	8.1µM*
CC(O)c1nc2ccccc2n1C/C=C/c1ccccc1 (centres undefined)	-4	nt	2	nt	4	nt	nt
CO[C@H]1CN(C)C(=O)c2cc(NC(=O)c3ccc4c(c3)OCO4)ccc2OC[C@H](C)NC[C@H]1C	nt	10	nt	nt	nt	nt	nt
COc1ccc(NC(=O)N(C)C[C@H]2OCCCC[C@H](C)Oc3ccc(NC(=O)CCCN(C)C)cc3C(=O)N([C@@H](C)CO)C[C@H]2C)cc1	11[16.7 µM]	-3	nt	nt	nt	nt	nt
COc1cc(C=C2C(=O)c3ccccc3C2=O)cc(OC)c1	nt	-1	2	nt	nt	2	nt
COc1ccc(N/C=C2\CCc3ccccc3C2=O)cc1	17	nt	95*	-47	22	-1	-3%
C[C@H](NC(=O)C[C@H]1CC[C@H](NS(=O)(=O)c2cccc(F)c2)[C@H](CO)O1)c1ccccc1	nt	-1	nt	nt	nt	nt	nt
Cn1ncc(Cl)c1C(=O)Nc1cc(C(F)(F)F)ccc1F	12	nt	127*	nt	-6	-1	1%
COc1ccc(NC(=O)c2cc(CC(C)C)on2)cc1OC	-7	nt	nt	nt	-3	8	nt
Oc1ccccc1/C=N/Nc1cc(N2CCCC2)nc(N2CCCC2)n1	53	22	54*	-6	nt	-1	-14%
COCC(=O)Nc1ccc2c(c1)C(=O)N(C)C[C@H](OC)[C@H](C)CN(C(=O)c1ccccn1)[C@@H](C)CO2	nt	-1	nt	nt	nt	nt	nt
CCCc1nc2sc3ccccc3c(=O)c2c(=O)n1Cc1ccccc1	-2	21	61*	nt	4	0	-3%
SMILES	miR-122 sensor	INS-1E GSIS act	NSD2 inh	MITF act	DYRK1A inh	Wnt bcat act	Alpha artifact
CCN(CC)C(=O)c1cc([N+](=O)[O-])cc2c1-c1ccc([N+](=O)[O-])cc1C2=C(C#N)C#N	-2	-15	87*	nt	-5	2	-15%
ClN=C1C=CC=CC1=NCl	nt	nt	108*	nt	nt	nt	-3%
COc1ccc(NC(=O)N(C)C[C@H]2Oc3c(NS(=O)(=O)c4ccc(F)cc4)cccc3C(=O)N([C@H](C)CO)C[C@H]2C)cc1	-10[16.7 µM]	-6	nt	nt	nt	nt	nt
CC(=O)N1C2CCCCC2S[C@H]2CCCCC21 (some centres undefined)	nt	nt	57*	0	0	-5	2%
CNC[C@H]1Oc2ncc(-c3cccc(F)c3)cc2C(=O)N([C@H](C)CO)C[C@H]1C	2[16.7 µM]	13	nt	nt	nt	nt	nt
Cn1c(=O)c2c(nc(CN3CCC(C(N)=O)CC3)n2Cc2ccccc2Cl)n(C)c1=O	-6	nt	65*	nt	-8	nt	-5%
Cc1cc(Cl)ccc1OCCCC(=O)N1CCOCC1	-6	nt	72*	nt	0	?	1%
COc1cccc(S(=O)(=O)Nc2ccc3c(c2)[C@@H]2C[C@@H](CC(=O)N4CCCCC4)O[C@@H](CO)[C@@H]2O3)c1	3[16.7 µM]	-8	nt	nt	nt	nt	nt
Cc1cccn2c(=O)c3cc(C(=O)NCCCn4ccnc4)n(C)c3nc12	-5	nt	118*	nt	1	-3	2%
O=C(c1cccnc1)N1CC[C@@H]2[C@H](CO)Nc3ccc(C#Cc4cccnc4)cc3[C@@H]21	9[16.7 µM]	-6	nt	nt	nt	nt	nt
O=C1CCCC2=C1C(c1ccc(O)c(O)c1)c1c(ccc3ncccc13)N2 (centres undefined)	-6	-6	77*	-8	1	1	0%
CNCCCC1Sc2ccccc2Oc2ccccc21 (centres undefined)	-22	nt	72*	36	nt	-10	-8%
CN1CCN(c2ccc(S(=O)(=O)N3CCOCC3)cc2NC(=O)COc2ccc(F)cc2Cl)CC1	nt	-11	185*	-3	-6	2	-1%
Cn1c(COc2ccc(Cl)cc2)nnc1SCC(=O)NC1CCCCC1	0	nt	51*	3	2	nt	1%
Cc1ccccc1-c1ccccc1[C@H]1[C@@H](C#N)N(C(=O)c2ccccc2)[C@H]1CO	nt	-8	nt	nt	nt	nt	nt
COCC(=O)N1[C@H](C#N)[C@@H](c2ccccc2-c2cccc(F)c2)[C@H]1CO	nt	-5	nt	nt	nt	nt	nt
CN(C)c1cc(Cl)c2nonc2c1N	-10	-9	104*	nt	2	-2	1%
CS(=O)(=O)N1[C@H](C#N)[C@H](c2ccc(C#CC3CCCCC3)cc2)[C@H]1CO	nt	2	nt	nt	nt	nt	nt
Cc1ccc(-n2cccc2/C=C2/C(=N)N3C(=NC2=O)SN=C3S(C)(=O)=O)cc1Cl	-3	-2	127*	13	1	-6	-9%
CCCNC(=O)Nc1ccc2c(c1)C(=O)N(C)C[C@H](OC)[C@@H](C)CN(S(C)(=O)=O)[C@@H](C)CO2	nt	4	nt	nt	nt	nt	nt
C/C=C/c1ccc([C@@H]2[C@@H](CO)N3CCCCN(C(=O)Nc4ccccc4F)C[C@@H]23)cc1	-27[16.7 µM]	-29	nt	nt	nt	nt	nt
Cc1ccc(-n2c(C)c(C)c3c(N)ncnc32)cc1	-3	15	67*	15	16	5	-7%
Cc1ccc(C(=O)NCCn2c(N)c(C#N)c3nc4ccccc4nc32)cc1	-2	-10	55*	10	0	nt	0%

Bioassay records as filed in PubChem.
